These results are taken from PubChem BioAssay (Tox21).

Molecules are shown by their SMILES. “And” between values parts separate entries of the source, which are not always exact repeats. Equal values may be shown once. Records with an inconclusive call do not appear. Entries that show only a call come without a potency. The source made the active and inactive calls. The call rests on the fitted dose curve; in most records, active means well fitted curve in the direction sought with a large enough effect in the repeat runs; inconclusive means weak or mixed curves; inactive means no such curve, though single readings can be large; an effect the other way counts as inactive or inconclusive.

Tested on in one test: not listed separately
As to the kind of experiment: qHTS assay to identify aromatase inhibitors - cell viability counter screen (AID 743084).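 Further: cells stimulated with testosterone during compound exposure; nearly all actives have a fitted effect of over 55% in size.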 As to conditions: MCF-7 aro ERE viability, CellTiter-Fluor, 24 h; series mostly up to 70.3 µM; activity change, negative = cytotoxicity: at the top concentration.
On to `O=S1(=O)CCCO1`, for which the Potency entry is “inactive”. With `CCOC(=O)C(C)Oc1ccc(Oc2cnc3cc(Cl)ccc3n2)cc1` (stereo unspecified), the Potency result is “inactive”. Still for that read-out and setting: the entry for `COC(=O)CC(=O)OC` is “inactive”. Turning to `C=C[Si](OCCOC)(OCCOC)OCCOC`, the “activity change, negative = cytotoxicity” value is 13.4% (inactive).

For `CN(C)/N=N/c1nc[nH]c1C(N)=O`, the Potency result was “inactive”. Same read-out and setting: the value for `c1ccc2c(c1)[nH]c1ccccc12` was “inactive”.

Take `CCCCCCC(C)O` (stereo unspecified): the Potency result was “inactive”. Still for that read-out and setting: the value for `CCC/C=C/C=O` was “inactive”; that for `CCCCCCCCCCCCO` was “inactive”.

Regarding `CC(C)[N+](C)(CCOC(=O)C1c2ccccc2Oc2ccccc21)C(C)C`, the Potency result is “inactive”.

For the compound `C/C=C/C(=O)N(CC)c1ccccc1C`, the Potency result was “inactive”. On the same count and under the same terms, the value for `COC(=O)c1ccc(C)cc1` was “inactive”; that for `CCc1cccc2c3c([nH]c12)C(CC)(CC(=O)O)OCC3` (stereo unspecified) was “inactive”; that for `CCCCCCCCCCCCCO` was “inactive”. Still for that read-out and setting: the entry for `CC(C)=CCO` is “inactive”; for `CC(=O)Oc1c(C)c(C)c2c(c1C)CC[C@@](C)(CCC[C@H](C)CCC[C@H](C)CCCC(C)C)O2` it is “inactive”.

As for `Cc1ccc(C(C)(C)C)cc1`, the Potency entry was “inactive”. Same read-out and setting: the value for `CCO[Si](CCCNC(N)=O)(OCC)OCC` was “inactive”; that for `OC[C@H]1O[C@@H]2O[C@H]3[C@H](O)[C@@H](O)[C@@H](O[C@H]4[C@H](O)[C@@H](O)[C@@H](O[C@H]5[C@H](O)[C@@H](O)[C@@H](O[C@H]6[C@H](O)[C@@H](O)[C@@H](O[C@H]7[C@H](O)[C@@H](O)[C@@H](O[C@H]1[C@H](O)[C@H]2O)O[C@@H]7CO)O[C@@H]6CO)O[C@@H]5CO)O[C@@H]4CO)O[C@@H]3CO` was “inactive”. The same measure, in the same setting: the entry for `CC1(C)O[C@@H]2C[C@H]3[C@@H]4C[C@H](F)C5=CC(=O)C=C[C@]5(C)[C@@]4(F)[C@@H](O)C[C@]3(C)[C@]2(C(=O)CO)O1` is “inactive”; for `CCCCCCCC/C=C\CCCCCCCC(=O)O` it is “inactive”; for `CN(C)C` it is “inactive”. Same read-out and setting: the entry for `CCC(Cc1c(I)cc(I)c(N)c1I)C(=O)O` (stereo unspecified) is “inactive”; for `Cc1ccc([N+](=O)[O-])c(C)c1` it is “inactive”. For `O=C1CCc2ccccc2O1`, the Potency entry was “inactive”. Same read-out and setting: the value for `[Na+]` was “inactive”; that for `C1COCCN1` was “inactive”; that for `Nc1cc(Cl)c(N)c(Cl)c1` was “inactive”. Turning to `CC(C)(C)c1cccc(C(C)(C)C)c1O`, the “activity change, negative = cytotoxicity” value was -0.932% (inactive).

As for `C=CCNCC=C`, the Potency entry is “inactive”. Still for that read-out and setting: the value for `FC(F)(F)C(Cl)Br` (stereo unspecified) was “inactive”; that for `CCCCCC1C(=O)CCC1CC(=O)OC` (stereo unspecified) was “inactive”. The same measure, in the same setting: the entry for `NCCOCCO` is “inactive”; for `CNC[C@H](O)c1ccc(O)c(O)c1` it is “inactive”. For `NCCS(=O)(=O)O`, the “activity change, negative = cytotoxicity” value is 9.45% (inactive). Take `Cc1ccc(S(=O)(=O)O)cc1C`: the Potency entry was “inactive”. `CC1(C)C(C=C(Cl)Cl)C1C(=O)OCc1cccc(Oc2ccccc2)c1` (stereo unspecified): the Potency result is “inactive”. Take `Cc1ccc(N)c([N+](=O)[O-])c1`: the Potency entry was “inactive”. Same read-out and setting: the entry for `O=C(O)c1cc(=O)[nH]c(=O)[nH]1` is “inactive”.

In the next test the target is Aryl hydrocarbon receptor (Homo sapiens) (UniProt P35869). The test is described as follows: qHTS assay to identify small molecule that activate the aryl hydrocarbon receptor (AhR) signaling pathway (AID 743085). Further: nearly all actives have a fitted effect of over 15% in size. Further: potency means the concentration at half of the fitted maximal effect.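 On activation: HG2L7.5c1 human HepG2 liver cells with stably integrated DRE-driven firefly reporter.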 The settings on record: HepG2 AhR-luc (HG2L7.5c1), luciferase, 24 h; series mostly up to 70.3 µM; activation: at the top concentration. In short, it runs like this: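 HepG2 cells (HG2L7.5c1) stably carrying a firefly luciferase reporter driven by 20 dioxin responsive elements were exposed to compound for 24 h at 37C after a 5 h settling period; luminescence rise (ONE-Glo) indicated activation.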
Sequence of Aryl hydrocarbon receptor (Homo sapiens) (P35869 whole entry, looked up): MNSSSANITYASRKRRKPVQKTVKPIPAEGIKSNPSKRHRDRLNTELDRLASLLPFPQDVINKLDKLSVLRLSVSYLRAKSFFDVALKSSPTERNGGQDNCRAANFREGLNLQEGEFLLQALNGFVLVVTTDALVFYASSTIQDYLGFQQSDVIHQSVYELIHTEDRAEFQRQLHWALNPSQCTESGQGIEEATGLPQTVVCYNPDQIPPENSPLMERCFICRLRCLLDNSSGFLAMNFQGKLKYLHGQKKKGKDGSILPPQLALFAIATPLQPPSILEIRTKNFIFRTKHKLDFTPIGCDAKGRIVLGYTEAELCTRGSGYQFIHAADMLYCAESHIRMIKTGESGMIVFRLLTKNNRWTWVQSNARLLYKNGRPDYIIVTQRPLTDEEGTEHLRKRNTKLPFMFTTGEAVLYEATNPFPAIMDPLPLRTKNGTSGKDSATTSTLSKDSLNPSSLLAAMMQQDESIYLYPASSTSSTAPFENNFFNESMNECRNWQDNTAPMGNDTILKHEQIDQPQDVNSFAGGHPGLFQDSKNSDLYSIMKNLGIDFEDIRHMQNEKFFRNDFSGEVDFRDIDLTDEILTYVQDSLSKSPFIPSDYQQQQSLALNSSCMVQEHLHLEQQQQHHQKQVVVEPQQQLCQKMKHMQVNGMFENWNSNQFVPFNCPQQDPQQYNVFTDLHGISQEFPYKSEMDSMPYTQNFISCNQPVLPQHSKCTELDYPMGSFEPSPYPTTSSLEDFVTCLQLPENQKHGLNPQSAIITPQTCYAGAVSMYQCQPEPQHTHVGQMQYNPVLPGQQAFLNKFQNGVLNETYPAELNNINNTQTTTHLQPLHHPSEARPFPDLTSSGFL
(In general: In qHTS, concentration-response curves come from the screen itself.)
Turning to `O=S1(=O)CCCO1`, the Potency result was “inactive”. Regarding `COC(=O)CC(=O)OC`, the Potency result is “inactive”. On the same count and under the same terms, the entry for `C=C[Si](OCCOC)(OCCOC)OCCOC` is “inactive”; for `CN(C)/N=N/c1nc[nH]c1C(N)=O` it is “inactive”.

Regarding `c1ccc2c(c1)[nH]c1ccccc12`, the Potency result is “inactive”.

On to `CCCCCCC(C)O` (stereo unspecified), for which the Potency entry is “inactive”. Still for that read-out and setting: the value for `CCC/C=C/C=O` was “inactive”.

On to `CCCCCCCCCCCCO`, for which the Potency entry is “inactive”. Regarding `CC(C)[N+](C)(CCOC(=O)C1c2ccccc2Oc2ccccc21)C(C)C`, the “activation” value is -0.189% (inactive).

Turning to `C/C=C/C(=O)N(CC)c1ccccc1C`, the Potency result was “inactive”.

Regarding `COC(=O)c1ccc(C)cc1`, the Potency entry was “inactive”.

As for `CCc1cccc2c3c([nH]c12)C(CC)(CC(=O)O)OCC3` (stereo unspecified), the Potency entry is “inactive”. Same read-out and setting: the entry for `CCCCCCCCCCCCCO` is “inactive”; for `CC(C)=CCO` it is “inactive”; for `CC(=O)Oc1c(C)c(C)c2c(c1C)CC[C@@](C)(CCC[C@H](C)CCC[C@H](C)CCCC(C)C)O2` it is “inactive”. Still for that read-out and setting: the entry for `Cc1ccc(C(C)(C)C)cc1` is “inactive”; for `CCO[Si](CCCNC(N)=O)(OCC)OCC` it is “inactive”. Same read-out and setting: the entry for `OC[C@H]1O[C@@H]2O[C@H]3[C@H](O)[C@@H](O)[C@@H](O[C@H]4[C@H](O)[C@@H](O)[C@@H](O[C@H]5[C@H](O)[C@@H](O)[C@@H](O[C@H]6[C@H](O)[C@@H](O)[C@@H](O[C@H]7[C@H](O)[C@@H](O)[C@@H](O[C@H]1[C@H](O)[C@H]2O)O[C@@H]7CO)O[C@@H]6CO)O[C@@H]5CO)O[C@@H]4CO)O[C@@H]3CO` is “inactive”. For the compound `CC1(C)O[C@@H]2C[C@H]3[C@@H]4C[C@H](F)C5=CC(=O)C=C[C@]5(C)[C@@]4(F)[C@@H](O)C[C@]3(C)[C@]2(C(=O)CO)O1`, the Potency result is “inactive”. Still for that read-out and setting: the value for `CCCCCCCC/C=C\CCCCCCCC(=O)O` was “inactive”. Still for that read-out and setting: the entry for `CN(C)C` is “inactive”. Still for that read-out and setting: the value for `CCC(Cc1c(I)cc(I)c(N)c1I)C(=O)O` (stereo unspecified) was “inactive”. For the compound `Cc1ccc([N+](=O)[O-])c(C)c1`, the “activation” value is 0.736% (inactive). Regarding `O=C1CCc2ccccc2O1`, the Potency entry was “inactive”. The same measure, in the same setting: the entry for `[Na+]` is “inactive”; for `C1COCCN1` it is “inactive”; for `Nc1cc(Cl)c(N)c(Cl)c1` it is 27.1 µM (active) and 21.7 µM (active).

For the compound `CC(C)(C)c1cccc(C(C)(C)C)c1O`, the Potency entry was “inactive”.

On to `C=CCNCC=C`, for which the Potency result was “inactive”.

Turning to `FC(F)(F)C(Cl)Br` (stereo unspecified), the Potency result was “inactive”.

Turning to `CCCCCC1C(=O)CCC1CC(=O)OC` (stereo unspecified), the Potency result is “inactive”. In the case of `NCCOCCO`, the Potency entry was “inactive”. On to `CNC[C@H](O)c1ccc(O)c(O)c1`, for which the “activation” value was 1.59% (inactive). Still for that read-out and setting: the figure for `NCCS(=O)(=O)O` is -0.359% (inactive). As to `Cc1ccc(S(=O)(=O)O)cc1C`, the Potency result was “inactive”. On to `CC1(C)C(C=C(Cl)Cl)C1C(=O)OCc1cccc(Oc2ccccc2)c1` (stereo unspecified), for which the “activation” value is 3.7% (inactive). Turning to `O=C(O)c1cc(=O)[nH]c(=O)[nH]1`, the Potency result is “inactive”.
